# This excerpt belongs to a sample that is enriched for hits.
# T cruzi growth-1: blocks T. cruzi growth in NIH3T3 culture. T. cruzi beta-gal in NIH3T3, GalScreen luminescence, 90 h. inhibition, % at 8.34 µM. 77,000 compounds, 5.9% hits;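 active = mean inhibition above about 93%, with at least 55% of replicates each passing it, limit read from the data, passing the limit was not always enough; inconclusive = only one of those two conditions holds; inactive = neither condition holds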
# C diff growth: C. difficile growth inhibition; Clostridium difficile clinical isolate growth, OD600, 24 h; active compounds read low; growth activity, negative = inhibition, % at 16 µg/mL (by protocol); 86,000 compounds, 0.25% hits;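 active = mean growth activity at or below -80% and every replicate also at or below -80%; inconclusive = mean at or below -80% but some replicate above -80%; inactive = mean growth activity above -80%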
# T cruzi growth-2: inhibitors of T. cruzi proliferation; shares compounds with T cruzi growth-1; T. cruzi beta-gal in NIH3T3, GalScreen luminescence, 90 h; inhibition, % at 8.35 µM; 5,600 compounds, 72% hits; AID 651739;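 active = mean replicate inhibition above about 95% and at least 55% of replicates individually reaching it, limit read from the data; inconclusive = only one of the two criteria is met; inactive = neither criterion is met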
# T cruzi growth-3: blocks T. cruzi growth in NIH3T3 host cells; 5,600 compounds, 21% hits; inhibition, % at 2.09 µM; T. cruzi beta-gal in NIH3T3, GalScreen luminescence, 90 h; shares compounds with T cruzi growth-1;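 active = mean inhibition above about 95%, with at least 55% of replicates also reaching it, limit read from the data; inconclusive = meets just one of the two conditions; inactive = meets neither condition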
# 3T3 cytotox: kills mouse NIH/3T3 fibroblasts | 5,600 compounds, 14% hits | cytotoxicity (signal decrease), % at 8.35 µM | AID 651742 | shares compounds with T cruzi growth-1 | NIH/3T3 viability, CellTiter-Glo ATP luminescence, 90 h;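 active = mean signal decrease across replicates above about 35% based on untreated-well scatter, with enough replicates individually passing, limit read from the data; inconclusive = no rule stated though some were filed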
# NIH3T3 tox 2: kills mouse NIH/3T3 fibroblasts; inhibition, % at 24.9 µM; shares compounds with T cruzi growth-1; 5,600 compounds, 56% hits; AID 651744; NIH/3T3 viability, CellTiter-Glo ATP luminescence, 90 h;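 active = mean loss of cell viability signal at or above a set limit, and enough replicates individually reaching it; inconclusive = meets only the mean limit or only the replicate share; inactive = meets neither condition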
# Hits are given with their value; . = inactive; ? = inconclusive; / = not tested or not shown.
SMILES,T cruzi growth-1,C diff growth,T cruzi growth-2,T cruzi growth-3,3T3 cytotox,NIH3T3 tox 2
C[C@H](CO)N1C[C@H](C)[C@H](CN(C)Cc2ccc(Cl)c(Cl)c2)Oc2ccc(NC(=O)Nc3cccc4ccccc34)cc2CC1=O,.,.,/,/,/,/
N#C[C@H]1[C@@H](c2ccc(C#Cc3ccc(F)cc3)cc2)[C@H](CO)N1C(=O)C1CCCC1,.,.,/,/,/,/
C[C@@H]1CN([C@@H](C)CO)S(=O)(=O)c2ccc(C#Cc3ccc(F)cc3)cc2O[C@@H]1CN(C)S(=O)(=O)c1ccc(F)cc1,114,.,106,115,.,43
COc1ccc(S(=O)(=O)N(C)C[C@H]2Oc3c(NC(=O)c4cnccn4)cccc3C(=O)N([C@H](C)CO)C[C@@H]2C)cc1,.,/,/,/,/,/
N#C[C@@H]1[C@H](c2ccc(C3=CCCCC3)cc2)[C@H](CO)N1C(=O)c1cccc(F)c1,?,.,107.3,.,.,24.3
C[C@H](CO)N1C[C@H](C)[C@@H](CN(C)S(=O)(=O)c2cn(C)cn2)Oc2cc(C#Cc3ccc(F)cc3)ccc2S1(=O)=O,107,.,96,.,.,25
C[C@H]1CN([C@@H](C)CO)S(=O)(=O)c2ccc(C#Cc3ccc(F)cc3)cc2O[C@H]1CN(C)S(=O)(=O)c1ccc(F)cc1,107,.,105,?,.,.
CO[C@@H]1CN(C)C(=O)c2cc(NC(C)=O)ccc2OC[C@@H](C)N(C(=O)CC2CC2)C[C@@H]1C,.,.,/,/,/,/
C[C@@H]1CCCCO[C@H](CN(C)Cc2ccc(C(F)(F)F)cc2)[C@@H](C)CN([C@@H](C)CO)C(=O)c2cc(NC(=O)C3CCCCC3)ccc2O1,?,.,95,108,.,27
C[C@H]1CCCCO[C@H](CN(C)S(=O)(=O)c2ccccc2)[C@@H](C)CN([C@@H](C)CO)C(=O)c2cc(NC(=O)Nc3ccc(C(F)(F)F)cc3)ccc2O1,?,.,109.4,116.6,.,.
C[C@@H]1CN([C@@H](C)CO)S(=O)(=O)c2ccc(C#Cc3ccc(F)cc3)cc2O[C@H]1CN(C)C,.,.,/,/,/,/
COc1cccc(NC(=O)N(C)C[C@@H]2Oc3cc(C#Cc4ccncc4)ccc3S(=O)(=O)N([C@@H](C)CO)C[C@@H]2C)c1,.,.,/,/,/,/
C[C@H](CO)N1C[C@H](C)[C@H](CN(C)Cc2ccc(C(F)(F)F)cc2)Oc2c(NC(=O)c3nc4ccccc4s3)cccc2C1=O,97,/,100,98,.,93
C[C@@H]1CCCCO[C@@H](CN(C)C(=O)Nc2ccc(C(F)(F)F)cc2)[C@H](C)CN([C@@H](C)CO)C(=O)c2cc(NC(=O)Cc3ccccc3)ccc2O1,122,.,108,.,.,43
N#Cc1cccc(-c2ccc([C@@H]3[C@H]4CN(C(=O)Nc5ccc(F)cc5)CCCCN4[C@H]3CO)cc2)c1,.,.,/,/,/,/
Cc1ccc(S(=O)(=O)N(C)C[C@H]2OCCCC[C@H](C)Oc3ccc(NS(=O)(=O)c4cccs4)cc3C(=O)N([C@@H](C)CO)C[C@@H]2C)cc1,.,/,/,/,/,/
C[C@H]1CN([C@@H](C)CO)C(=O)CCCn2cc(nn2)CO[C@@H]1CN(C)C(=O)C1CC1,.,.,/,/,/,/
C/C=C/c1ccc([C@@H]2[C@@H](CO)N(C(C)=O)[C@H]2CN(CC)C(=O)CC)cc1,101,.,106,.,.,.
CCCNC(=O)N[C@H]1CC[C@@H](CCn2cc(C3CC3)nn2)O[C@@H]1CO,/,.,/,/,/,/
O=C(Nc1ccc(F)cc1)N1CCCCN2[C@H](C1)[C@@H](c1ccc(-c3ccncc3)cc1)[C@@H]2CO,.,.,/,/,/,/
O=C(c1ccc(F)cc1)N1CCCCN2[C@H](C1)[C@H](c1ccc(-c3ccccc3)cc1)[C@@H]2CO,.,.,/,/,/,/
O=C(c1ccc(F)cc1)N1CCCCN2[C@@H](CO)[C@H](c3ccc(/C=C/c4ccccc4)cc3)[C@@H]2C1,111.7,.,95.1,.,59.7,103.3
C[C@@H]1CN([C@@H](C)CO)S(=O)(=O)c2ccc(-c3cncnc3)cc2O[C@@H]1CN(C)Cc1ccncc1,.,.,/,/,/,/
O=C(C[C@@H]1C[C@H]2c3cc(NC(=O)Nc4ccc(C(F)(F)F)cc4)ccc3O[C@H]2[C@@H](CO)O1)NCc1cc(F)ccc1F,.,.,/,/,/,/
